Experiment [1] is described as follows: NCI Yeast Anticancer Drug Screen. Data for the rad50 strain (AID 155).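 Further: 0% = growth of vehicle-only cultures of the same strain.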 As to conditions: S. cerevisiae rad50 strain growth inhibition; at 50.0 µM; hits give high values. Summed up: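 Cells are treated with compound, grown, and their growth is then scored against vehicle-only cultures of the same repair-deficient yeast strain.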
The nature of experiment [2]: NCI Yeast Anticancer Drug Screen. Data for the mec2-1 strain (AID 157). The conditions noted are these: S. cerevisiae mec2-1 strain, at 50.0 µM, hits give high values. Summed up:
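Yeast mec2-1 mutant treated with compound. Readout: growth inhibition vs vehicle controls.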

A short description of experiment [3]: NCI Yeast Anticancer Drug Screen. Data for the sgs1 mgt1 strain (AID 161).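 Further: 0% = growth of cultures given vehicle only.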 As to conditions: S. cerevisiae sgs1 mgt1 strain, at 50.0 µM, hits give high values. The essentials:
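Read-out: growth inhibition vs vehicle controls. Cells: mutant yeast strain deficient in DNA damage repair.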

Experiment [4] can be described thus: NCI Yeast Anticancer Drug Screen. Data for the cln2 rad14 strain (AID 165).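 Further: 0% = growth equal to vehicle treated cultures.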 As to conditions: S. cerevisiae cln2 rad14 strain, at 50.0 µM, hits give high values. The essentials: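 cln2 rad14 yeast strain; compound exposure; growth inhibition read vs vehicle controls.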
Experiment [5] in a line: NCI Yeast Anticancer Drug Screen. Data for the bub3 strain (AID 167). The conditions noted are these: S. cerevisiae bub3 mutant strain, at 50.0 µM, hits give high values. Summed up: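 Part of a panel of yeast mutants defective in DNA damage repair or cell cycle regulation. Each strain is grown with compound, and inhibition is calculated relative to solvent-treated cultures.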

Experiment [6] in a line: NCI Yeast Anticancer Drug Screen. Data for the mlh1 rad18 strain (AID 175). As to conditions: S. cerevisiae mlh1 rad18 strain growth inhibition; at 50.0 µM; hits give high values. Summed up: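 Yeast w/ defined DNA-repair lesions; compound exposure; growth vs vehicle controls → % inhibition.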

This note sets out measurements from PubChem BioAssay (NCI).

About 79,000 compounds went through this panel and 15% of them were active in at least one assay; those are over-represented in the sample as a whole. Values without a mark were called inactive. The source made the active and inactive calls. No stated cut-off is given here; in the data, active means growth inhibition above about 70%; inactive means the rest.

Turning to `NCCC(=O)c1ccc(Cl)cc1`, the growth inhibition in experiment [1] was 45.4%; in experiment [2], -10.4%; in experiment [3], 6.8%; in experiment [4], 4.45%; in experiment [5], -9.6%; in experiment [6] it was 19.8%.
Turning to `Cc1cc(O)ccc1O`, the growth inhibition was 31% in experiment [1]; 25.1% in experiment [2]; 7% in experiment [3]; -5.05% in experiment [4]; 3.5% in experiment [5]; 42.3% in experiment [6].
Consider `CC(=O)c1c[nH]c2ccccc12`, for which the growth inhibition in experiment [1] is -6.8%; in experiment [2], -9.85%; in experiment [3] it was -19.6%; in experiment [4], -53.2%; in experiment [5] it was -2.25%; in experiment [6] it was 9.15%.
For `CCN(CC)c1ccc2nc3ccc(=[N+](CC)CC)cc-3oc2c1`, the growth inhibition in experiment [1] was -213%; in experiment [2], -192%; in experiment [3], -187%; in experiment [4] it was -165%; in experiment [5] it was -246%; in experiment [6], -258%.
As for `S=C1NCc2cncnc2N1`, the growth inhibition was -13.7% in experiment [1]; -2.05% in experiment [2]; -6.9% in experiment [3]; -8.7% in experiment [4]; 3.85% in experiment [5]; 18.8% in experiment [6].
For the compound `COc1ccc(C2(O)CCCCC2)cc1`, the growth inhibition is 17.7% in experiment [1]; -13.2% in experiment [2]; 2.85% in experiment [3]; 6.45% in experiment [4]; 7.35% in experiment [5]; 28.2% in experiment [6].
Take `O=[N+]([O-])c1ccc(N=Nc2ccc(O)c3ccccc23)cc1`: the growth inhibition is 13.3% in experiment [1]; 1.45% in experiment [2]; 21.9% in experiment [3]; 16.6% in experiment [4]; -25.2% in experiment [5]; -9.35% in experiment [6].
On to `O=C(NCO)c1ccccc1`, for which the growth inhibition in experiment [1] is 36.2%; in experiment [2], 1.95%; in experiment [3], -1.65%; in experiment [4] it was 7.75%; in experiment [5], 13.9%; in experiment [6] it was 27.9%.
In the case of `NC(=O)N/N=C\c1ccco1`, the growth inhibition in experiment [1] is 26.1%; in experiment [2] it was -9.8%; in experiment [3] it was -13.3%; in experiment [4] it was -11.4%; in experiment [5] it was -14.3%; in experiment [6], 13.1%.
On to `CN(C)c1ccc(CNC(C(=O)c2ccccc2)c2ccccc2)cc1` (stereo unspecified), for which the growth inhibition was -31% in experiment [1]; -5.35% in experiment [2]; -15.6% in experiment [3]; -17.4% in experiment [4]; 8.3% in experiment [5]; -20.9% in experiment [6].
With `CC(=O)/C(Cc1ccccc1)=N/O`, the growth inhibition in experiment [1] is 10.7%; in experiment [2] it was 4.55%; in experiment [3], 15.8%; in experiment [4] it was -4%; in experiment [5], -2.1%; in experiment [6], 2.15%.
Turning to `C[N+](C)=c1ccc2nc3c(cc(Nc4ccccc4)c4ccccc43)oc-2c1`, the growth inhibition in experiment [1] is 20.1%; in experiment [2] it was 49.6%; in experiment [3], 30.1%; in experiment [4], 29.6%; in experiment [5], 38%; in experiment [6] it was 39.2%.
As to `COc1cccc(COC(=O)Nc2ccccc2)c1OC`, the growth inhibition was 29.9% in experiment [1]; 21.4% in experiment [2]; 29.7% in experiment [3]; 21.5% in experiment [4]; 42.5% in experiment [5]; 0.65% in experiment [6].
Regarding `CCS(=O)(=O)c1cc(=O)[nH]c(=O)[nH]1`, the growth inhibition was 22.1% in experiment [1]; 24.9% in experiment [2]; -30.9% in experiment [3]; 32.5% in experiment [4]; -1.45% in experiment [5]; -1.6% in experiment [6].
For the compound `CO[C@H]1C[C@@H]2CC[C@@H](C)[C@@](O)(O2)C(=O)C(=O)N2CCCC[C@H]2C(=O)O[C@H]([C@H](C)C[C@@H]2CC[C@@H](O)[C@H](OC)C2)CC(=O)[C@H](C)C=C(C)[C@@H](O)[C@@H](OC)C(=O)[C@H](C)C[C@H](C)/C=C/C=C/C=C1C`, the growth inhibition in experiment [1] was 88.8% (active); in experiment [2] it was 91.2% (active); in experiment [3], 89.8% (active); in experiment [4], 85.2% (active); in experiment [5], 89.1% (active); in experiment [6], 89.4% (active).
On to `Nc1nc(OCc2ccccc2)c2[nH]cnc2n1`, for which the growth inhibition in experiment [1] was -15.3%; in experiment [2] it was -0.15%; in experiment [3] it was -48.1%; in experiment [4], -29.2%; in experiment [5], -30.9%; in experiment [6], -42.5%.
On to `CN(C)CCN(Cc1ccccc1)c1ccccc1`, for which the growth inhibition is -16.1% in experiment [1]; -41.6% in experiment [2]; -13.6% in experiment [3]; -10.7% in experiment [4]; -20.8% in experiment [5]; -12% in experiment [6].
For `CC(=O)Oc1ccc(Br)cc1C(=O)O`, the growth inhibition in experiment [1] is -15.2%; in experiment [2] it was -24.2%; in experiment [3], -9.7%; in experiment [4] it was -26.9%; in experiment [5] it was -10.6%; in experiment [6] it was 4.15%.
For the compound `COc1ccc(C(O)c2ccccc2)cc1` (stereo unspecified), the growth inhibition was 2.2% in experiment [1]; -17.4% in experiment [2]; -34.9% in experiment [3]; -50.2% in experiment [4]; -28.1% in experiment [5]; -15.2% in experiment [6].
With `CNC(=S)NC(C)(C)C`, the growth inhibition is -14% in experiment [1]; -17.3% in experiment [2]; -20.6% in experiment [3]; -29.2% in experiment [4]; -18.8% in experiment [5]; -20% in experiment [6].
Regarding `CC1(c2ccccc2)NC(=O)NC1=O` (stereo unspecified), the growth inhibition was 26.7% in experiment [1]; -8.85% in experiment [2]; 0.8% in experiment [3]; -1.3% in experiment [4]; -7.65% in experiment [5]; 23.9% in experiment [6].
